# Bioassay records deposited in PubChem by Sanford-Burnham Center for Chemical Genomics.
# The list is not random: actives were taken first. Their share in the collection is about 3%.
# SENP7 inh = inhibitors of human SENP7 protease; Q9BQF6; recombinant SENP7, Z-RLRGG-aminoluciferin luminescence, 40 min; inhibition, % at 5 µM; 330,000 tested, 1.5% active; AID 434973;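 active = inhibition above about 50% at the single test dose, limit read from the data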;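 also: plate controls were DMSO with enzyme for no effect and no enzyme buffer wells for full effect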
# Target sequence (Q9BQF6 706-1050 limits assumed): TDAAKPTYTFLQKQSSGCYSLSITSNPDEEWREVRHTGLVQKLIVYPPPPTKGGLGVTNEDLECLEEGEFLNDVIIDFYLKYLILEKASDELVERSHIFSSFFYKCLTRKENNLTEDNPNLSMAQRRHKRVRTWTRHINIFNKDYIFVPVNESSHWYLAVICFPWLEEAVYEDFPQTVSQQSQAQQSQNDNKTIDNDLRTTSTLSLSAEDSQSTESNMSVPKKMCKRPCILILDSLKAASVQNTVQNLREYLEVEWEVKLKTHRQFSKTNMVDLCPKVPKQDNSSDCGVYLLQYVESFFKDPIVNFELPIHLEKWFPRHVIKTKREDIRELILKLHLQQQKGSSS
# SENP6 block = inhibitors of human SENP6 protease. Q9GZR1. 330,000 tested, 1.8% active. AID 2599. inhibition, % at 10 µM. Recombinant SENP6 catalytic domain, aminoluciferin luminescence;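 active = inhibition above about 50% at the single tested dose, limit read from the data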;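 also: plate controls were DMSO wells with enzyme for no effect and DMSO wells lacking enzyme for full effect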
# PPC-1+TRAIL kill = PPC-1 cancer cell killing with TRAIL present. PPC-1 cells + TRAIL, ATPLite viability luminescence. cell killing (% activity), % at 4 µM or 5 µM. 220,000 tested, 0.41% active;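 active = cell killing above 50% in the first pass at 4 µM, then a duplicate retest at 5 µM averaging 50% or more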;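 also: plate controls were cells with TRAIL plus DMSO for no effect and medium-only wells lacking cells for full effect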
# SENP8 block-1 = inhibitors of human SENP8 protease; Q96LD8; purified SENP8, Z-RLRGG-aminoluciferin cleavage, luminescence; inhibition, % at 10 µM; 330,000 tested, 1.2% active; in the data active = inhibition above about 50%
# Target sequence (Q96LD8 whole entry, looked up): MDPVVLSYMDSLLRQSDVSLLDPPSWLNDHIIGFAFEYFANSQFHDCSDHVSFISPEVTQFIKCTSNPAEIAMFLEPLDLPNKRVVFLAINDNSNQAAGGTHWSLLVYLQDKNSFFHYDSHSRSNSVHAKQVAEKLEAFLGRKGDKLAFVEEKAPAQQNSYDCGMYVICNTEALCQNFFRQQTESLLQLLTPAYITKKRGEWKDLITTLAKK
# TRAIL sens C8 = sensitizes caspase-8 expressing cells to TRAIL; inhibition (viability loss, TRAIL sensitization), % at 10 µM; 360,000 tested, 1% active; NB7+C8 cells + TRAIL, ATPlite viability luminescence; AID 624354;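 active = compounds causing at least 50% loss of cell viability in the single-dose screen, relative to plate controls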
# SENP8 block-2 = inhibitors of human SENP8 protease. Q96LD8. recombinant SENP8, Nedd8 substrate fluorescence. inhibition, % at 20 µM. 360,000 tested, 0.64% active. AID 602440; in the data active = inhibition mostly above about 40%, no sharp cut-off; inactive = mostly below about 27%
# SENP8 conf = SENP8 (human) inhibition, single concentration confirmation | shares compounds with SENP8 block-2 | purified SENP8, Nedd8-AMC/pro-Nedd8 cleavage fluorescence, 30 min | inhibition, % at 25 µM | 1,400 tested, 15% active; in the data active = inhibition mostly above about 39%, no sharp cut-off; inactive = mostly below about 34%
# * marks the source's active call; other numbers are inactive results; nt = no result shown.
SMILES,SENP7 inh,SENP6 block,PPC-1+TRAIL kill,SENP8 block-1,TRAIL sens C8,SENP8 block-2,SENP8 conf
CN(C)c1cccc2c1c(NC(=O)c1ccc(Cl)cc1)nn2C,1.9,-13.6,2.8,-2.1,1.1,59.5*,20.7
Cc1ccc(-c2nc(-c3ccncc3)no2)cc1,nt,nt,nt,nt,27.4,13.5,nt
CCc1nc2ccccc2c(C(=O)OCCN2C(=O)c3ccccc3C2=O)c1C,3.1,1.2,-3.6,5.4,-2.1,42.3*,32.4
COc1cc(/C=N/Nc2snc(SC)c2C#N)cc(OC)c1OC,-0.2,8.1,22.9,-2.7,38.4,-386.1,nt
CCN(CC)S(=O)(=O)c1ccc(/C=C/C(=O)Nc2ccc(N3CCOCC3)cc2)cc1,-2.3,-3.6,-8.8,-7.7,12.1,42.1*,22.9
CN(C(=S)Nc1cccnc1)c1ccc(O)cc1,nt,nt,8.3,nt,-1.1,40.3*,12.0
Cc1ccccc1N1CC(=O)N(c2ccccc2C)CC1=O,2.2,1.0,9.4,-0.4,15.7,25.8,nt
O=C(CC(Nc1ccc(Cl)cc1Cl)C(=O)O)c1ccccc1 (stereo unspecified),-5.1,-14.2,3.2,-2.3,24.9,26.4,nt
OCCN1CCN(C(=S)c2ccc(Cl)c(Cl)c2)CC1,4.4,25.5,22.4,5.5,6.1,42.2*,34.1*
O=C(NCC(=O)N(CC1CCCO1)C(C(=O)NC1CCCC1)c1cccnc1)c1ccco1 (stereo unspecified),-1.0,1.7,11.4,2.3,1.5,41.5*,13.8
CC(C)[C@@H](C(=O)N[C@@H](C(=O)O)c1ccccc1)N1C(=O)N2CCc3c([nH]c4ccccc34)[C@@]2(C)C1=O,-4.3,-15.0,nt,-10.0,0.9,43.5*,17.6
COc1cc2c(cc1OC)C(C1C(=O)CCCC1=O)N(C(=O)CCl)CC2 (stereo unspecified),-3.1,5.2,13.8,-7.5,-3.9,-377.3,nt
CC(C)c1ccc(CNc2ncccn2)cc1,7.5,-17.7,nt,-10.0,3.5,-1.1,nt
O=S1(=O)N[C@@H](Cc2ccccc2)COc2cc(N3CCSCC3)ccc21,nt,nt,nt,nt,11.4,17.7,nt
CSc1ncccc1C(=O)N1CCCC(C(=O)c2cc(F)ccc2F)C1 (stereo unspecified),0.0,-3.8,-3.8,0.5,2.1,57.3*,10.1
C=CCn1c(N)c(C(=O)OCCC)c2nc3ccccc3nc21,12.1,1.3,13.4,-1.8,3.4,-428.3,nt
Oc1ccccc1-c1cc(C(F)(F)F)[nH]n1,nt,nt,1.7,nt,nt,nt,nt
Cc1ccc(Cn2nc(-c3ccccc3)nc2-c2ccccc2)cc1,68.1*,74.0*,15.3,59.0*,7.5,43.7*,2.6
O=C1CNC(c2ccccc2)C(c2ccccc2)N1 (stereo unspecified),nt,nt,nt,nt,-8.2,10.4,nt
O=C(O)CCCC(=O)N1CCc2cc(S(=O)(=O)N3CCc4ccccc43)ccc21,9.9,-4.3,7.8,-8.2,6.9,2.5,nt
Cc1c(C(=O)Oc2ccc(-c3cnc4ccccc4n3)cc2)cccc1[N+](=O)[O-],2.3,24.0,5.3,20.8,-1.8,-17.2,nt
O=C(NCCc1cn[nH]c1)c1ccc2oc(CCc3ccccc3)nc2c1,nt,nt,nt,nt,-9.6,15.6,nt
O=C1NC[C@H](CCCCN2C[C@H](Cc3ccccc3)N(CC3CCCCC3)C(=O)C2=O)N(CC2CCCCC2)C1=O,nt,nt,nt,nt,-0.8,11.8,nt
CCC(=O)Nc1ccccc1Nc1cc(C#N)c(C#N)cc1[N+](=O)[O-],1.6,-18.8,16.5,0.3,6.3,42.4*,17.6
Cc1ccc(C(=O)C(C)OC(=O)CCN=C2NS(=O)(=O)c3ccccc32)cc1 (stereo unspecified),0.8,-12.9,nt,-8.0,-8.6,45.9*,-4.1
SMILES,SENP7 inh,SENP6 block,PPC-1+TRAIL kill,SENP8 block-1,TRAIL sens C8,SENP8 block-2,SENP8 conf
CN(c1ccccc1C(=O)Nc1ccc2c(c1)OCCO2)S(C)(=O)=O,-1.2,-12.9,34.1,-3.0,14.0,20.1,nt
Cc1ccc(-n2[nH]c(C)c(/C=N/Nc3ccc([N+](=O)[O-])cc3[N+](=O)[O-])c2=O)cc1,-11.6,-9.7,13.6,-4.9,25.5,79.6*,33.5
COC(=O)c1sccc1NC(=O)Nc1ccccc1C,-1.1,10.0,nt,2.0,-24.9,0.3,nt
N/C(CS(=O)(=O)c1ccccc1)=N\OC(=O)c1ccc(F)cc1,-5.3,5.4,nt,-1.8,-3.3,6.2,nt
O=C1OC(N2C(=O)CC[C@H]2C(=O)Nc2ccc(Br)cc2F)c2ccccc21 (stereo partly specified),-4.8,-16.2,nt,-0.5,3.4,54.1*,5.8
O=[N+]([O-])c1nn(-c2ccc(Cl)cc2)n(O)c1=NCc1ccncc1,8.1,-19.5,-2.7,-3.6,9.8,47.0*,31.5
O=C(NC1CCS(=O)(=O)C1)c1ccc(N2CCCCC2)c([N+](=O)[O-])c1 (stereo unspecified),4.1,-12.9,nt,2.6,11.6,12.3,nt
CCCOC(=O)/C(=C\c1ccc([N+](=O)[O-])o1)NC(=O)c1ccccc1,-10.9,-20.7,11.9,-15.3,2.9,35.4,nt
COc1ccc(/C=C/C(=O)c2ccoc2)cc1,-5.8,5.7,10.1,-17.4,-1.3,-12.5,nt
Cc1ccc(C)c(Nc2c([N+](=O)[O-])ccc3nonc23)c1,-14.7,-11.9,nt,-8.1,-8.5,44.9*,18.1
COc1ccc(N2C(=O)[C@@H]3[C@H](C2=O)[C@H]2c4ccccc4C=CN2[C@@H]3C(=O)Nc2ccccc2)cc1,-3.6,19.5,14.6,-7.4,-1.6,43.8*,80.2*
CC(=O)c1cccc(NC(=O)c2cc3ccccn3n2)c1,6.6,18.9,40.0,-0.5,-6.4,9.1,nt
Cc1[nH]c2ccccc2c1/C=C/c1cc[n+](C)cc1,nt,nt,12.1,nt,5.6,43.5*,31.6
CCN(CC)Cc1c(O)ccc2c(=O)c(-c3ccc4c(c3)OCCO4)coc12,-1.2,-8.0,1.5,-1.6,12.2,-483.8,nt
COc1cc(CNn2nnnc2N)ccc1OCc1c(Cl)cccc1Cl,2.8,1.1,-2.8,6.3,-5.8,43.7*,20.2
CN1CCN(C(=O)CCN2C(=O)/C(=C/c3cccc(Br)c3)SC2=S)CC1,6.0,-2.7,nt,-5.0,13.0,29.1,nt
C=CCC1(CC=C)CCCN1C(=O)C1CCC(=O)N(CCc2ccc(OC)cc2)C1 (stereo unspecified),15.2,1.1,nt,-10.2,-3.0,5.1,nt
O=C1CN(c2ccc(Cl)cc2)C(=O)CN1NC(=S)Nc1ccc(Cl)cc1,5.9,13.1,3.0,2.2,-9.0,42.7*,11.6
CN(CC(=O)Nc1cccc(F)c1)CC(=O)Nc1ccc(Cl)cc1[N+](=O)[O-],10.0,12.6,-2.0,-1.6,0.8,41.8*,16.2
CC(OC(=O)CCN=C1NS(=O)(=O)c2ccccc21)C(=O)Nc1ccc(N(C)C)cc1 (stereo unspecified),8.0,-17.7,nt,-14.0,1.1,45.2*,18.1
O=C(c1cc([N+](=O)[O-])cc([N+](=O)[O-])c1)N1CCN(Cc2ccc3c(c2)OCO3)CC1,1.9,28.5,-19.6,6.1,1.2,50.0*,20.1
